Experimental findings from the supplement of paper PMC8975748 are described below.

Counter-ions that a name gives are not always drawn.

This assay has as its system Saccharomyces cerevisiae BY4741 SeMeCo community. Put plainly: z-score of subpopulation abundance vs DMSO median, subpopulation auxotrophic for LUM; higher = larger share of this subpopulation than in DMSO controls. The following applies: 10 µM; 24 h; SM minimal medium; subpopulation (auxotrophy): LUM. Here is the method: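 Fluorescent four-plasmid SeMeCo (self-establishing metabolically cooperating S. cerevisiae BY4741 community; plasmids pH-mRuby2, pL-mWasabi, pU-eCFP, pM-TagRFP657) was grown 24 h in minimal SM medium with each Selleck FDA-approved drug at 10 µM in 384-well plates. Cells were fixed and imaged by high-content confocal microscopy. For each auxotrophic subpopulation (and the prototroph), a z-score gives the deviation from the DMSO vehicle-control population median.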
`NC(=O)c1cn(Cc2c(F)cccc2F)nn1` [Rufinamide]: the “z-score of subpopulation abundance” value came out at 0.43.

`COc1ccc2c(c1)c(CC(=O)O)c(C)n2C(=O)c1ccc(Cl)cc1` [Indomethacin]: the “z-score of subpopulation abundance” value turned out to be 0.47.

On to `CC[C@@H]([C@H](C)O)n1ncn(-c2ccc(N3CCN(c4ccc(OC[C@@H]5CO[C@@](Cn6cncn6)(c6ccc(F)cc6F)C5)cc4)CC3)cc2)c1=O` [Posaconazole], for which the “z-score of subpopulation abundance” value was found to be 7.85.

As to `O=C1C(N(CO)C(=O)NCO)N(CO)C(=O)N1CO` (stereo not given) [Diazolidinyl urea], the “z-score of subpopulation abundance” value was -0.16.

As for `O=C(CCCN1CC=C(n2c(=O)[nH]c3ccccc32)CC1)c1ccc(F)cc1` [Droperidol], the “z-score of subpopulation abundance” value was 0.57.

Take `CCCCN1CCCCC1C(=O)Nc1c(C)cccc1C` (stereo not given) [Bupivacaine HCl]: the “z-score of subpopulation abundance” value is -0.72.

On to `C[C@@H]1CC(=O)NN=C1c1ccc(NN=C(C#N)C#N)cc1` [Levosimendan], for which the “z-score of subpopulation abundance” value was -0.29.

Take `CN(C)CCCN1c2ccccc2Sc2ccc(Cl)cc21` [Chlorpromazine HCl]: the “z-score of subpopulation abundance” value was determined as 0.52.

As to `CCCSc1ccc2[nH]c(NC(=O)OC)nc2c1` [Albendazole], the “z-score of subpopulation abundance” value was -0.08.

Regarding `CCOC(=O)C1=C(COCCN)NC(C)=C(C(=O)OC)[C@@H]1c1ccccc1Cl` [Levamlodipine], the “z-score of subpopulation abundance” value is -4.52.

Regarding `COCCOC(=O)C1=C(C)NC(C)=C(C(=O)OC/C=C/c2ccccc2)C1c1cccc([N+](=O)[O-])c1` (stereo not given) [Cilnidipine], the “z-score of subpopulation abundance” value is -0.1.

For `O=C([O-])CC(O)(CC(=O)[O-])C(=O)[O-].O=C([O-])CC(O)(CC(=O)[O-])C(=O)[O-].[Bi+3].[K+].[K+].[K+].[K+].[K+]` [Bismuth Subcitrate Potassium], the “z-score of subpopulation abundance” value was 0.14.

As for `O=c1ccc2ccc(OCCCCN3CCN(c4cccc5sccc45)CC3)cc2[nH]1` [Brexpiprazole], the “z-score of subpopulation abundance” value is 1.05.

As to `CC1(C)S[C@@H]2[C@H](NC(=O)COc3ccccc3)C(=O)N2[C@H]1C(=O)O` [Penicillin V potassium salt], the “z-score of subpopulation abundance” value is -0.32.

`CCC[C@@H]1C[C@@H](C(=O)N[C@@H]([C@H]2O[C@H](SC)[C@H](OP(=O)(O)O)[C@@H](O)[C@H]2O)[C@H](C)Cl)N(C)C1` [Clindamycin Phosphate]: the “z-score of subpopulation abundance” value is -0.05.

Take `C=CC[N+]1([C@H]2C[C@H]3[C@@H]4CC[C@H]5C[C@H](O)[C@@H](N6CCOCC6)C[C@]5(C)[C@H]4CC[C@]3(C)[C@H]2OC(C)=O)CCCC1` [Rocuronium Bromide]: the “z-score of subpopulation abundance” value is -0.48.

With `C[N+]1(C)[C@@H]2C[C@@H](OC(=O)C(O)(c3cccs3)c3cccs3)C[C@H]1[C@@H]1O[C@@H]12` [Tiotropium Bromide hydrate], the “z-score of subpopulation abundance” value is -0.67.

As to `CC[C@H]1OC(=O)[C@H](C)[C@@H](O[C@H]2C[C@@](C)(OC)[C@@H](O)[C@H](C)O2)[C@H](C)[C@@H](O[C@@H]2O[C@H](C)C[C@H](N(C)C)[C@H]2O)[C@](C)(O)C[C@@H](C)C(=O)[C@H](C)[C@@H](O)[C@]1(C)O` [Erythromycin thiocyanate], the “z-score of subpopulation abundance” value was -0.09.

Consider `O=c1[nH]c2ccccc2n1CCN1CCN(c2cccc(C(F)(F)F)c2)CC1` [Flibanserin], for which the “z-score of subpopulation abundance” value was -0.43.

As to `COc1ccc([C@@H]2Sc3ccccc3N(CCN(C)C)C(=O)[C@@H]2OC(C)=O)cc1` [Diltiazem HCl], the “z-score of subpopulation abundance” value is -0.24.

On to `C[C@]12CC[C@@H]3c4ccc(O)cc4CC[C@H]3[C@@H]1CC[C@@H]2O` [Estradiol], for which the “z-score of subpopulation abundance” value amounted to 0.18.

For the compound `CC(Cc1ccc(O)c(O)c1)C(C)Cc1ccc(O)c(O)c1` (stereo not given) [Nordihydroguaiaretic acid (NDGA)], the “z-score of subpopulation abundance” value came to 0.39.

On to `COc1ccnc(C[S+]([O-])c2nc3cc(-n4cccc4)ccc3[nH]2)c1C` (stereo not given) [Ilaprazole sodium], for which the “z-score of subpopulation abundance” value stood at 0.43.

Regarding `CN1CCN(C2=Nc3ccccc3Oc3ccc(Cl)cc32)CC1` [Loxapine Succinate], the “z-score of subpopulation abundance” value came out at 1.15.

For `CC[C@H]1OC(=O)C[C@@H](O)[C@H](C)[C@@H](O[C@@H]2O[C@H](C)[C@@H](O[C@H]3C[C@@](C)(O)[C@@H](O)[C@H](C)O3)[C@H](N(C)C)[C@H]2O)[C@@H](CC=O)C[C@@H](C)C(=O)/C=C/C(C)=C/[C@@H]1CO[C@@H]1O[C@H](C)[C@@H](O)[C@@H](OC)[C@H]1OC` [Tylosin], the “z-score of subpopulation abundance” value was found to be 1.17.

On to `CO/N=C1\C[C@]2(C[C@@H]3C[C@@H](C/C=C(\C)C[C@@H](C)/C=C/C=C4\CO[C@@H]5[C@H](O)C(C)=C[C@@H](C(=O)O3)[C@]45O)O2)O[C@H](/C(C)=C/C(C)C)[C@H]1C` [Moxidectin], for which the “z-score of subpopulation abundance” value came out at 0.37.

For `Cc1ncc([N+](=O)[O-])n1CCOC(=O)c1ccccc1` [Metronidazole Benzoate], the “z-score of subpopulation abundance” value is -1.13.

For the compound `CCCCNC(=O)NS(=O)(=O)c1ccc(C)cc1` [Tolbutamide], the “z-score of subpopulation abundance” value is -1.

Turning to `CCCCCCCCCCCCCCCC[N+](C)(C)C` [Cetrimonium Bromide (CTAB)], the “z-score of subpopulation abundance” value came to 20.6.

In the case of `CC(C)N1CCN(c2ccc(OCC3COC(Cn4cncn4)(c4ccc(Cl)cc4Cl)O3)cc2)CC1` (stereo not given) [Terconazole], the “z-score of subpopulation abundance” value is -0.86.

With `COc1cc(/C=C/C(=O)N2CCN(CC(=O)N3CCCC3)CC2)cc(OC)c1OC` [Cinepazide maleate], the “z-score of subpopulation abundance” value was -0.41.

As for `CCN1CCCC1CNC(=O)c1cc(S(N)(=O)=O)ccc1OC` (stereo not given) [Sulpiride], the “z-score of subpopulation abundance” value is 0.04.

Take `CC(NCCC(c1ccccc1)c1ccccc1)c1ccccc1` (stereo not given) [Fendiline hydrochloride]: the “z-score of subpopulation abundance” value was 0.05.

On to `CCCCCCCN(CC)CCCC(O)c1ccc(NS(C)(=O)=O)cc1` (stereo not given) [Ibutilide Fumarate], for which the “z-score of subpopulation abundance” value was 0.19.

As to `C[n+]1ccccc1C=NO` [Pralidoxime Iodide], the “z-score of subpopulation abundance” value is 0.18.

`Cc1cc2c(s1)Nc1ccccc1N=C2N1CCN(C)CC1` [Olanzapine]: the “z-score of subpopulation abundance” value is -0.6.

Take `COc1ccnc(C[S+]([O-])c2nc3cc(OC(F)F)ccc3[nH]2)c1OC` (stereo not given) [Pantoprazole]: the “z-score of subpopulation abundance” value was -0.41.

For the compound `C[C@H]1c2cccc(O)c2C(O)=C2C(=O)[C@]3(O)C(O)=C(C(N)=O)C(=O)[C@@H](N(C)C)[C@@H]3[C@@H](O)[C@@H]21` [Doxycycline monohydrate], the “z-score of subpopulation abundance” value worked out at 0.2.

As to `CCCCCNC(=N)N/N=C/c1c[nH]c2ccc(OC)cc12` [Tegaserod Maleate], the “z-score of subpopulation abundance” value is 1.92.

In the case of `CC[C@H]1OC(=O)C[C@@H](O)[C@H](C)[C@@H](O[C@@H]2O[C@H](C)[C@@H](O)[C@H](N(C)C)[C@H]2O)[C@@H](CCN2C[C@H](C)C[C@H](C)C2)C[C@@H](C)C(=O)/C=C/C(C)=C/[C@@H]1CO[C@@H]1O[C@H](C)[C@@H](O)[C@@H](OC)[C@H]1OC` [Tilmicosin], the “z-score of subpopulation abundance” value was determined as 1.68.
